Screening data deposited in PubChem BioAssay by National Center for Advancing Translational Sciences (NCATS).
Pf growth 48h – inhibits P. falciparum growth in the first generation, 48 h; P. falciparum luciferase growth in erythrocytes, 48 h; Potency, µM (doses to about 28.7 µM), usual class: inhibitors; 310,000 compounds, 5.9% hits; AID 504832
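Compounds are pin-transferred into medium, infected erythrocytes (2% hematocrit, 0.1% parasitemia final) are added, and plates sit one parasite generation at 37 C in 5% CO2. Detection reagent is then added and luminescence measured.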
HCV inhibitor – inhibitors of hepatitis C virus infection | Huh7.5.1 HCVcc-Cre infection, luciferase reporter, 44 h | Potency, µM (titrated, usually from 41.8 µM), most hits filed as inhibitors | AID 651820 | 340,000 compounds, 3.4% hits
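Cells (1,000/well) were plated 4 h before compound, then infected with HCVcc-Cre virus (~0.5 moi). After 44 h further culture, infection was read as luciferase luminescence following a 15 min substrate incubation at room temperature.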
Pf growth 96h – inhibits malaria parasite growth, 96 h; P. falciparum luciferase reporter growth, 96 h; Potency, µM (highest dose often 28.7 µM), hits mostly inhibitors; 320,000 compounds, 6.9% hits
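Readout is luminescence from an integrated firefly luciferase in P. falciparum. Red cells, 2% hematocrit and 0.05% parasitemia final, were cultured with compound through two parasite generations (96 hours) at 37 C, 5% CO2.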
Sm TGR inh – S. mansoni TGR enzyme inhibition; Q962Y6; purified TGR, DTNB reduction, TNB absorbance 405 nm; Potency, µM (titrated, usually from 114 µM), most hits filed as inhibitors; 360,000 compounds, 3% hits; AID 485364; note: nearly all actives have a fitted effect of over 60% in size
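Kinetic colorimetric format: TGR-catalysed, NADPH-driven DTNB reduction monitored via TNB absorbance. Enzyme dispensed at 20 nM; compound exposure 15 min at room temperature before reaction start.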
HCMV antiviral – inhibitors of human cytomegalovirus; AID 1259415; 410,000 compounds, 4.5% hits; activity change, negative = inhibition, % at 57.5 µM; HFF cells, HCMV-luciferase reporter, 72 h; active compounds read low; in the data active = activity change below about -60%; inconclusive = no clear call, values can overlap the other calls; inactive = above about -39%
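Two-dose cell screen: HFF monolayers treated with compounds and infected with luciferase-expressing HCMV at 1 PFU/cell, 72 h at 37C, then lysed for luciferase measurement.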
SARS PLpro yeast – SARS-CoV PLP inhibition in yeast. S. cerevisiae expressing SARS-CoV PLpro, growth rescue. 330,000 compounds, 0.19% hits. Potency, µM (top dose mostly 32.9 µM), usual class: activators. AID 485353; calls by dose curve; note: nearly all actives have a fitted effect of over 55% in size
Of the large screens only hits and unclear results are named; the others gave an inactive call. Sampled rows, rich in hits. Any-hit rate of the full collection: about 15%. Unless noted, calls come from the whole dose curve; as a rule, active = well fitted curve in the direction sought with a large enough effect; inconclusive = small, poorly fitted or top-dose-only effect, or another doubt; inactive = no such curve, though single readings can be large; an effect the other way counts as inactive or inconclusive.

N/C(=N\OC(=O)Cc1ccccc1)c1ccccn1	none
Cc1ccc(-c2ccc(CCC(=O)O)n2CC(=O)O)cc1	Sm TGR inh 17.8µM (no result: HCMV antiviral)
CCOc1ccc(S(=O)(=O)NCc2ccc(OC)cc2)c2cccnc12	none
CC1C/C(=C/c2ccncc2)C(=O)/C(=C/c2ccncc2)C1 (stereo not given)	Pf growth 48h inconclusive, HCV inhibitor inconclusive, HCMV antiviral -101
CCc1ccc(NS(=O)(=O)c2ccc(OC)c3ncccc23)cc1	none
Cc1ccc(CN2C3CCCC2CC(NC(=O)c2ccc(C)cc2)C3)cc1 (stereo not given)	Pf growth 48h inconclusive, HCV inhibitor 31.6µM, HCMV antiviral inconclusive (no result: Sm TGR inh)
O=C(N/N=C/c1ccc(O)cc1)/C(=C/c1ccccc1)CCO	Pf growth 48h 13µM, Pf growth 96h inconclusive
Cn1c(SCC(=O)N/N=C/c2ccc([N+](=O)[O-])s2)nnc1-c1ccccc1	Pf growth 48h 6.6µM, HCV inhibitor 11µM, Pf growth 96h inconclusive, Sm TGR inh inconclusive, HCMV antiviral -91
N#Cc1ccccc1S(=O)(=O)N1CCC(C(=O)NCc2ccccc2CN2CCCC2)CC1	Pf growth 48h inconclusive, Pf growth 96h 6.6µM
CCCCSc1ncnc2c1ncn2C1CCCCO1 (stereo not given)	none (no result: Pf growth 48h, Pf growth 96h, Sm TGR inh, SARS PLpro yeast)
CN(c1ccccc1)c1ccc(/C=C(\C#N)c2nnc3n2CCCCC3)cc1[N+](=O)[O-]	Pf growth 48h inconclusive, HCV inhibitor inconclusive, Pf growth 96h inconclusive, HCMV antiviral -78
Cc1cn([C@H]2C[C@H](O)[C@@H](CNCc3cnc(N4CCOCC4)s3)O2)c(=O)[nH]c1=O	none (no result: Pf growth 48h, HCV inhibitor, Pf growth 96h, Sm TGR inh, SARS PLpro yeast)
NC(=O)c1sc2cc(C(F)(F)F)cnc2c1-c1ccccc1	Pf growth 48h inconclusive, Pf growth 96h 8.3µM
O=C(Nc1ccc(Oc2ccccc2)nc1)C1CCN(Cc2ccccc2)CC1	HCV inhibitor inconclusive
Cc1ccccc1N1CC(c2nc3ccccc3n2Cc2ccc(Br)cc2)CC1=O (stereo not given)	HCMV antiviral -77.7 (no result: Pf growth 48h, HCV inhibitor, Pf growth 96h, SARS PLpro yeast)
Cc1oc(-c2ccc(Cl)cc2)nc1CN1CCC(C(=O)NCc2cccnc2)CC1	HCV inhibitor 14µM (no result: HCMV antiviral)
Cn1ccc(NC(=O)Nc2cccc(C(F)(F)F)c2)n1	none
CCn1c(COc2ccc(=O)n(-c3ccccc3)n2)nnc1SCc1cccc(OC)c1	none
CN1CCN(c2nccc3[nH]c(-c4cccc(F)c4)nc23)CC1	none (no result: Pf growth 48h, HCV inhibitor, Pf growth 96h, Sm TGR inh, SARS PLpro yeast)
Oc1c(Br)cc(Br)cc1/C=N/Nc1ccc(Cl)nn1	Pf growth 48h inconclusive, Pf growth 96h inconclusive, HCMV antiviral -97
O=C(COC(=O)COc1ccc2ccccc2c1)NCC(F)(F)F	none
CCc1ccccc1N1CC(c2nc3ccccc3n2CCC2CCCCC2)CC1=O (stereo not given)	HCMV antiviral -107.7 (no result: Pf growth 48h, HCV inhibitor, Pf growth 96h, SARS PLpro yeast)
Cc1cc2nc(CCN(C(=S)NCC(C)C)C3CCCC3)[nH]c2cc1C	Pf growth 48h inconclusive, HCV inhibitor inconclusive, Pf growth 96h inconclusive, HCMV antiviral -85
Cc1ccc(C(=O)Nc2nc(-c3ccccn3)cs2)s1	Pf growth 48h 0.41µM, HCV inhibitor inconclusive, Pf growth 96h inconclusive, HCMV antiviral -100
COc1ccc(C(Nc2ccccn2)c2c(NC(=O)c3ccco3)sc(C)c2C)cc1 (stereo not given)	Pf growth 48h 4.7µM, HCV inhibitor inconclusive, Pf growth 96h inconclusive, HCMV antiviral inconclusive
Nc1sc(-c2ccccc2)n[n+]1Cc1cccc2cccnc12	Pf growth 48h inconclusive, HCV inhibitor inconclusive, Pf growth 96h inconclusive, HCMV antiviral -99
CCOC(=O)NC(=O)C(/C=N/c1sccc1C(=O)OC)=C(\C)O	HCV inhibitor 0.56µM (no result: Sm TGR inh)
CC(C)(C)NC(=S)NC(C)(C)C	HCMV antiviral inconclusive
CCCCc1cc(=O)oc2cc(C)cc(OC(C)C(=O)NCc3cccnc3)c12 (stereo not given)	Pf growth 48h inconclusive, HCV inhibitor inconclusive, Pf growth 96h 16.5µM
Cc1cccc(N2CCN(Cc3nc(-c4cccc(Oc5ccccc5)c4)oc3C)CC2)n1	Pf growth 48h inconclusive
CC(C)(C)C(=O)Nc1cccc(-c2nc3ccccc3[nH]2)c1	HCV inhibitor inconclusive (no result: Pf growth 96h)
Cc1ccc(C)c(N2CCN(CCCNC(=O)c3ccc4nc(N5CCCCC5)sc4c3)CC2)c1	none (no result: Pf growth 48h, HCV inhibitor, Pf growth 96h, SARS PLpro yeast)
COc1ccc(N(C)S(=O)(=O)c2cccc(C(=O)N3CCN(Cc4ccc5c(c4)OCO5)CC3)c2)cc1	Pf growth 48h inconclusive, HCV inhibitor inconclusive, Pf growth 96h 13µM
CC(=O)Nc1cc(NC(C)=O)cc(C(=O)OCC(=O)c2ccc3c(c2)NC(=O)CO3)c1	HCV inhibitor inconclusive
Cc1cc(C)c(C)c(S(=O)(=O)N2CCC(C(=O)NNC(=O)c3ccccc3O)CC2)c1C	HCV inhibitor 7.1µM
CCOC(=O)c1ccccc1NC(=S)N1CC(C)CC(C)C1 (stereo not given)	Pf growth 48h 2.9µM, Pf growth 96h inconclusive
O=C(CC12CC3CC(CC(C3)C1)C2)NC(=S)N1CCCCC1	Pf growth 96h 9.28µM, SARS PLpro yeast inconclusive
CC(C)CCNC(=O)[C@@H](c1ccccc1)N1Cc2ccccc2C1=O	none (no result: Pf growth 48h, HCV inhibitor, Pf growth 96h, SARS PLpro yeast)
CCOC(=O)c1cc2sc(C)cc2n1C(C)C(=O)OCC (stereo not given)	Pf growth 96h 0.83µM
NC(=O)[C@H]1CC2(CC(c3cccc(NC(=O)COc4ccc(Cl)cc4)c3)=NO2)CN1C(=O)c1ccccc1C(=O)c1ccccc1 (stereo not given in full)	Pf growth 48h 11.7µM, HCV inhibitor inconclusive, Pf growth 96h 11.7µM
Cc1cccc(S(=O)(=O)N[C@H]2CC[C@@]34CCCN3C(=O)CCC[C@H]4[C@H]2C)c1	none (no result: Pf growth 48h, HCV inhibitor, Pf growth 96h, Sm TGR inh, SARS PLpro yeast)
CNC(=O)C[C@H]1C(=O)N(c2ccc(OC)cc2)C[C@@H]1C	none (no result: Pf growth 48h, HCV inhibitor, Pf growth 96h, Sm TGR inh, SARS PLpro yeast)
COC(=O)c1cc(Br)c(=O)n(-c2cccc(F)c2)c1	Pf growth 96h inconclusive
Cc1cc(O)c(C(C)C)cc1N=Cc1ccc(N(C)C)cc1	none (no result: Pf growth 48h, Pf growth 96h, Sm TGR inh, SARS PLpro yeast)
CC(C)c1ccc(NC(=O)C2CCCN(S(=O)(=O)c3cccc4nsnc34)C2)cc1 (stereo not given)	none (no result: Pf growth 48h, HCV inhibitor, Pf growth 96h, SARS PLpro yeast)
O=c1c2cc(Cl)ccc2[nH]c(=S)n1Cc1cccs1	HCV inhibitor inconclusive, Pf growth 96h 13µM
Oc1ccc(/C=N/Nc2ccc(Cl)nn2)c(O)c1O	HCV inhibitor inconclusive, Pf growth 96h inconclusive, Sm TGR inh 14µM, SARS PLpro yeast inconclusive
